Compounds with a hit are over-represented: about 21% of the library has one in this group of screens.
ClpP mod: qHTS Assay for Activators of ClpP. Potency, µM (titrated, usually from 57.5 µM). purified B. subtilis ClpP, FRET peptide cleavage, 20 min. ATP-dependent Clp protease proteolytic subunit (Bacillus subtilis (strain 168)), P80244. AID 651965, 2013. hit rate 1.9% among 340,000; active = well fitted falling curve with a large enough effect; inconclusive = small, poorly fitted or top-dose-only effect; inactive = no such curve, though single readings can be large or run the other way; also: the source files actives as falling curves though it sought activators and does not explain the sign; nearly all actives have a fitted effect of over 65% in size
Target sequence (P80244 whole entry, looked up): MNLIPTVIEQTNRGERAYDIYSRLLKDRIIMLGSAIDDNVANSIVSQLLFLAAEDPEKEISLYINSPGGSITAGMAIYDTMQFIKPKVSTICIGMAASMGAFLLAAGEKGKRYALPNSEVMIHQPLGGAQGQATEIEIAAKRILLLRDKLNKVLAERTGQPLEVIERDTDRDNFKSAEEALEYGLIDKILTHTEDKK
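ClpP 10 microg/mL final, pH 8 Tris/KCl buffer with BSA, glycerol, Tween-20; compound pinned in; FRET-FV substrate; RT 20 min; Ex320/Em430; ΔFRET vs ADEP 5.8 microM, DMSO, no enzyme.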
DRD3 antagonist: qHTS of D3 Dopamine Receptor Antagonist: qHTS | max response, negative = inhibition, % | hit rate 2.5% among 360,000 | D(3) dopamine receptor (Homo sapiens), P35462 | AID 652054, 2013 | D3R cells, DiscoveRx beta-arrestin luminescence, antagonist mode; hits give low values; in the data active = max response below about -50%; inconclusive = no clear call, values can overlap the other calls
Target sequence (P35462 whole entry, looked up): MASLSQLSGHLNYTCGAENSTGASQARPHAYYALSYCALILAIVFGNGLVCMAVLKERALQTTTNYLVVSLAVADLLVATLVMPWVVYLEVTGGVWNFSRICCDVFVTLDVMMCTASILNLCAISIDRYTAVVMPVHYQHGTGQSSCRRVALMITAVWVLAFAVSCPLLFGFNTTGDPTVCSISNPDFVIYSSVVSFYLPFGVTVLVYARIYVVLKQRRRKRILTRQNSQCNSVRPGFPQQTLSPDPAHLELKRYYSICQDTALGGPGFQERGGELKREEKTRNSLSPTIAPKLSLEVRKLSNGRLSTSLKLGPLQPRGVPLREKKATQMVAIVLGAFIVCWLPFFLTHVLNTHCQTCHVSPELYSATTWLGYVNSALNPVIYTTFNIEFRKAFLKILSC
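Cells expressing the human receptor were seeded at 1500 cells/well, incubated overnight at 37 degrees C in 5% CO2, then exposed to library compounds with dopamine controls for 90 minutes at 37 degrees C before luminescent detection.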
DRD3 agonist: qHTS of D3 Dopamine Receptor Agonist: qHTS | D(3) dopamine receptor (Homo sapiens), P35462 | max activation, % | D3R DiscoveRx beta-arrestin cells, luminescence, 90 min | hit rate 0.58% among 410,000; in the data active = max activation above about 30%
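Agonist mode: compounds and dopamine controls were applied to plated cells for 90 min at 37 degrees C after an overnight attachment at 1500 cells/well. Luminescent read-out followed 30 - 60 minutes at room temperature with DiscoveRx detection reagent.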
DT40 TDP1 no CPT: qHTS for Inhibitors of human tyrosyl-DNA phosphodiesterase 1 (TDP1): qHTS in cells in absence of CPT; Potency, µM (top dose mostly 46.2 µM), actives largely listed as inhibitors; hit rate 15% among 420,000; DT40 Tdp1-/- hTDP1 cells, no CPT, ATP luminescence, 48 h; also: nearly all actives have a fitted effect of over 55% in size
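Luminescent ATP content (CellTiter-Glo) served as the growth readout. Knockout chicken DT40 cells expressing human TDP1 were exposed to compounds without camptothecin for a minimum 48 hr at 37 °C.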
DT40 TDP1 CPT: qHTS for Inhibitors of human tyrosyl-DNA phosphodiesterase 1 (TDP1): qHTS in cells in presence of CPT | Potency, µM (series often up to 46.2 µM), hits mostly inhibitors | chicken DT40 Tdp1-/-;hTDP1 cells + 20 nM CPT, ATP luminescence, 48 h | hit rate 12% among 420,000; also: nearly all actives have a fitted effect of over 55% in size
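Chicken DT40 Tdp1-/- cells stably complemented with human TDP1 were seeded at 400 cells/well in medium containing 20 nM camptothecin, exposed to pin-transferred compounds, and grown at 37 °C for at least 48 hr. Viability was read as ATP luminescence.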
IL-1B inflam inh: qHTS for Inhibitors of Inflammasome Signaling: IL-1-beta AlphaLISA Primary Screen. THP-1 LPS/ATP IL-1B secretion, AlphaLISA, 16 h; hits give low values. activity change, % at 57.5 µM. hit rate 4.7% among 360,000. AID 743279, 2014; in the data active = activity change below about -50%; inconclusive = mostly about -30% to -49%
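THP-1 cells pretreated 1 hr with compounds (up to 57.5 uM final), then stimulated with LPS (250 ng/mL final) plus ATP (1.25 mM final); secreted IL-1B measured by AlphaLISA after 16 hr, decreased signal indicating inhibition.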
A number is an active result; n = inactive; u = inconclusive; x = not tested or not shown. Unless noted, calls follow the shape of the dose curve; as a rule, active = well fitted inhibition curve with a large enough effect; inconclusive = small, poorly fitted or top-dose-only effect; inactive = flat fitted curve, though single readings scatter.

SMILES	ClpP mod	DRD3 antagonist	DRD3 agonist	DT40 TDP1 no CPT	DT40 TDP1 CPT	IL-1B inflam inh
CCCN(CC(=O)Nc1ccccc1C)C(=O)Cc1cccs1	n	n	n	n	n	n
CCOc1cccc2cc(C(=O)NCc3ccc(Cl)cc3)c(=N)oc12	n	n	n	u	u	-65
COc1ccc(C)cc1NC(=O)Cn1c(=O)oc2cc(S(=O)(=O)N3CCCCC3)ccc21	n	x	n	15µM	u	x
Cc1cc(C)n2nc(SCC(=O)N3CCCC3)nc2n1	n	n	n	n	n	n
Cc1ccc(-c2cc(C(F)(F)F)n3nc(C(=O)NCC45CC6CC(CC(C6)C4)C5)cc3n2)cc1	n	x	n	n	n	x
Cc1ccccc1-n1ccnc1SCC(=O)O	n	n	n	u	n	n
COc1cc(CNc2ncnc3c2ncn3[C@H]2CN(Cc3ccccc3)C[C@@H](COC(C)=O)O2)cc(OC)c1OC	n	n	n	16µM	u	n
COc1ccc(C(=O)NNC2=C(C(=O)C(F)(F)F)CCC2)cc1	x	n	n	1.3µM	0.73µM	n
CCC(=O)N1CCC2(CC1)Oc1ccc(Cl)cc1C(=O)C21CC(c2ccc(Cl)cc2)=NO1 (configuration not stated)	n	n	n	13µM	u	u
CC(C)c1cccc(-c2csc(C(C)(O)c3ccc(F)c(F)c3)n2)c1 (configuration not stated)	n	n	n	u	u	u
O=C(c1ccncc1)N1CCN(C2CCC(c3ccccc3)CC2)CC1 (configuration not stated)	x	n	n	n	n	n
CCOC(=O)Cc1nnc(NC(=O)C(CC)Sc2nncn2C)s1 (configuration not stated)	n	n	n	n	n	n
CCCC(=O)N(c1ccc2oc(=O)sc2c1)S(=O)(=O)c1ccccc1	n	n	n	21µM	u	n
CCOC(=O)c1cc2[nH]c3ccccc3c2[n+](-c2ccc([N+](=O)[O-])cc2)c1N	n	n	n	8.2µM	12µM	-58
O=C(COC(=O)c1cc(S(=O)(=O)N2CCCC2)ccc1O)Nc1ccc(F)cc1F	u	n	n	n	n	n
CCN1CCCc2cc(CN(CCN3CCOCC3)C(=S)Nc3cccc(Cl)c3)ccc21	x	n	n	13µM	16µM	u
COc1cc2ccccc2cc1C(=O)N1CCCCC1	x	n	n	n	n	n
O=C(NCCc1ccccc1)c1ccccc1NC(=O)C1CC=CCC1C(=O)O (configuration not stated)	n	n	n	16µM	15µM	n
COc1ccccc1C1=CC(=O)CC(C)(C)C1=O	n	n	n	n	n	n
Cc1ccc(NC(=O)CC2SC(=O)NC2=O)cc1 (configuration not stated)	n	n	n	5.8µM	2.6µM	n
O=C1N[C@H](Cc2ccccc2)COC(=O)[C@@H](Cc2ccc(F)cc2)CC/C=C/C[C@H]1CC(=O)N(CCO)Cc1ccccc1	n	n	n	u	18.4µM	u
COc1cc(NC(=O)C2CCC(CNc3c(N4CCCCC4)c(=O)c3=O)CC2)cc(OC)c1 (configuration not stated)	n	n	n	u	n	n
Cc1ccc(NC(=O)C2(C)CCN2C(=O)c2ccccc2CCc2ccccc2)cc1C (configuration not stated)	n	n	n	n	20.6µM	n
CCCN1C(=O)c2ccccc2NC1c1cc(OC)c(OC)c(OC)c1 (configuration not stated)	18µM	n	n	n	n	n
O=C(CCn1c(=O)c2cccn2c2cccnc21)NCc1ccc(F)cc1	u	x	n	n	n	x
SMILES	ClpP mod	DRD3 antagonist	DRD3 agonist	DT40 TDP1 no CPT	DT40 TDP1 CPT	IL-1B inflam inh
COc1cc(C(=O)OCc2cccc(S(=O)(=O)N3CCOCC3)c2)ccc1OCC(C)C	n	n	n	n	n	n
O=C(Nc1cccc(-c2nc3ncccc3o2)c1)c1ccc(-c2cccc(Cl)c2Cl)o1	n	x	n	6.5µM	5.8µM	x
COc1ccccc1NS(=O)(=O)c1cc(C(=O)N2CCCC2)ccc1F	n	n	n	n	n	n
CN1CCc2c(sc(/N=C/c3cc(C(C)(C)C)ccc3O)c2C#N)C1	x	-54	n	n	n	n
CC(=O)OCC(=O)N1N=C(c2ccc3ccccc3c2)CC1c1ccccc1 (configuration not stated)	x	n	n	n	n	n
COc1ccc(-c2cc(=O)c(C(=O)c3ccc(C)cc3)n[nH]2)cc1	x	n	n	n	n	n
CCN(CC(=O)NCc1ccc(Cl)cc1)C(=O)c1sccc1C	n	n	n	n	u	n
Cc1ccc(-n2ncc3c(NC4CCCCC4)ncnc32)cc1C	n	x	n	u	u	x
COc1ccc(-c2cc(C(=O)Nc3cc(S(N)(=O)=O)ccc3C)c3ccccc3n2)cc1OC	u	n	n	23.1µM	u	n
CC(C)C(=O)Nc1ccc(C(=O)CN2C(=O)NC3(CCOc4ccccc43)C2=O)cc1 (configuration not stated)	n	n	n	u	u	n
Cc1ccc(CN2CCN(CC3CC4C=CC3C4)CC2)cc1 (configuration not stated)	n	-60	n	u	n	n
N#Cc1ccc(C(=O)N(Cc2ccco2)Cc2cccs2)cc1	n	x	x	u	u	x
O=C(OCc1ccccc1)N1CCC2CC1c1cc(Cl)ccc12 (configuration not stated)	n	u	n	u	u	u
CCCCOc1ccc(C(=O)NCCS(=O)(=O)N2CCN(c3ccccc3OC)CC2)cc1	n	x	n	7.3µM	5.8µM	x
COc1ccccc1N1CCN(CCCCOc2ccc(C)cc2C)CC1	n	-86.4	n	u	u	n
CCCC1=NN2C(=N)/C(=C\c3ccc(OCCOc4ccc(NC(C)=O)cc4)c(OC)c3)C(=O)N=C2S1	n	n	n	n	n	n
CCOc1ccccc1C(=O)N[C@H](C(=O)OCc1cc(=O)oc2cc(C)ccc12)C(C)C	n	n	n	16µM	6.5µM	-55
O=C(c1ccc(N2CCCC2)c([N+](=O)[O-])c1)N1CCc2ccccc2C1	x	n	n	29µM	16µM	u

Assay outcomes: PubChem, National Center for Advancing Translational Sciences (NCATS)
